Unmarked numbers belong to inactive results.

Chain of UniProt P35579 (P35579 whole entry): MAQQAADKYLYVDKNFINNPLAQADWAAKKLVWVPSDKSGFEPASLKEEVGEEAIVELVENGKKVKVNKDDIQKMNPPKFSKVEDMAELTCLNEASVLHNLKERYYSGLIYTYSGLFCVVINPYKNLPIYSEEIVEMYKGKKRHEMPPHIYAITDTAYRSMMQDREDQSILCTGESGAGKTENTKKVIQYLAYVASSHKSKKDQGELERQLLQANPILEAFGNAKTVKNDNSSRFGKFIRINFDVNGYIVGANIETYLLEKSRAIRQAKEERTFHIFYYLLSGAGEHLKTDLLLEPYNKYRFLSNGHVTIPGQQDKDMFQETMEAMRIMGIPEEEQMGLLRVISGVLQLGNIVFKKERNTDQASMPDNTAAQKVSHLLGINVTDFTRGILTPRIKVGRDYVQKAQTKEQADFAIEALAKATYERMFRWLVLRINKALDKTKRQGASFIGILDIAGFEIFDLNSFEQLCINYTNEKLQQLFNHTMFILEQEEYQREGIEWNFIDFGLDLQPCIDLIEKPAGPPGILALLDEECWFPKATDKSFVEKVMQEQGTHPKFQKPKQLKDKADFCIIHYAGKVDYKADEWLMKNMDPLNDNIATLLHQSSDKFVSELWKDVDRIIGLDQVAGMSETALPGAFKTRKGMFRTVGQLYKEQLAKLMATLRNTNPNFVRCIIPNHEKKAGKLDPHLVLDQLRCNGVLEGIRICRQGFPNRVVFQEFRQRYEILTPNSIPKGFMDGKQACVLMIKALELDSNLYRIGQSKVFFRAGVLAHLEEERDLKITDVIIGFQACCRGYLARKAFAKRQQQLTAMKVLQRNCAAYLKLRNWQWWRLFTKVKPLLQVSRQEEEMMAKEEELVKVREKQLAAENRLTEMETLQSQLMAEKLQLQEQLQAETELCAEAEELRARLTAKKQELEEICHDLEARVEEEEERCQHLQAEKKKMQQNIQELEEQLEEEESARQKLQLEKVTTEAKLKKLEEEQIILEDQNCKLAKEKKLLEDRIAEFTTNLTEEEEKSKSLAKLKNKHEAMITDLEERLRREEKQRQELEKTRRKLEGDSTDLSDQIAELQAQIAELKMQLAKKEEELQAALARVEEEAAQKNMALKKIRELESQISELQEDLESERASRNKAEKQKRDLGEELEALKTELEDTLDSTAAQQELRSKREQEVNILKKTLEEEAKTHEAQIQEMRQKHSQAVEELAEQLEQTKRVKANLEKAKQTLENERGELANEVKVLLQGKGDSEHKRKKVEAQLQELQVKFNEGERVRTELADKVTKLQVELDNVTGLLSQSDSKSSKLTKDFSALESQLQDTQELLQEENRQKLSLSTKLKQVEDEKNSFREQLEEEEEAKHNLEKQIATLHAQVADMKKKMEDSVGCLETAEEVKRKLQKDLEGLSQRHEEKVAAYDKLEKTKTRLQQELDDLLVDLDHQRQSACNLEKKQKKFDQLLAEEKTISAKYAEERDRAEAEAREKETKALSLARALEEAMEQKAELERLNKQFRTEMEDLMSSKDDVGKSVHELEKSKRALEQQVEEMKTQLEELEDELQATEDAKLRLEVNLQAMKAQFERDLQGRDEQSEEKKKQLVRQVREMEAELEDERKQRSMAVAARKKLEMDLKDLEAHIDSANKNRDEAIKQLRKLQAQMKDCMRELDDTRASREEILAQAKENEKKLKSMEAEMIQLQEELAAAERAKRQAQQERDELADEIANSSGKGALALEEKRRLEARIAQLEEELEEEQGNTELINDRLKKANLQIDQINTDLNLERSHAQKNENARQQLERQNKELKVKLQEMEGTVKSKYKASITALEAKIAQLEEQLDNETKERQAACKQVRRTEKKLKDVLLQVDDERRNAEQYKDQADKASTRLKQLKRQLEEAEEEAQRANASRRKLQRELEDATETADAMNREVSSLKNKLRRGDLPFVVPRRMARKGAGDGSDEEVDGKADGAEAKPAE
Chain of UniProt P54851 (P54851 whole entry): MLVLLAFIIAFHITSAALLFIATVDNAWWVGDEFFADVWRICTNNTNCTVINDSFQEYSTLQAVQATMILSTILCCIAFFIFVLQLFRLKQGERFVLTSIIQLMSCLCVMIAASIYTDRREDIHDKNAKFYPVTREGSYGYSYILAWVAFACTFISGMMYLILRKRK
Chain of UniProt Q9NRD8 (Q9NRD8 whole entry): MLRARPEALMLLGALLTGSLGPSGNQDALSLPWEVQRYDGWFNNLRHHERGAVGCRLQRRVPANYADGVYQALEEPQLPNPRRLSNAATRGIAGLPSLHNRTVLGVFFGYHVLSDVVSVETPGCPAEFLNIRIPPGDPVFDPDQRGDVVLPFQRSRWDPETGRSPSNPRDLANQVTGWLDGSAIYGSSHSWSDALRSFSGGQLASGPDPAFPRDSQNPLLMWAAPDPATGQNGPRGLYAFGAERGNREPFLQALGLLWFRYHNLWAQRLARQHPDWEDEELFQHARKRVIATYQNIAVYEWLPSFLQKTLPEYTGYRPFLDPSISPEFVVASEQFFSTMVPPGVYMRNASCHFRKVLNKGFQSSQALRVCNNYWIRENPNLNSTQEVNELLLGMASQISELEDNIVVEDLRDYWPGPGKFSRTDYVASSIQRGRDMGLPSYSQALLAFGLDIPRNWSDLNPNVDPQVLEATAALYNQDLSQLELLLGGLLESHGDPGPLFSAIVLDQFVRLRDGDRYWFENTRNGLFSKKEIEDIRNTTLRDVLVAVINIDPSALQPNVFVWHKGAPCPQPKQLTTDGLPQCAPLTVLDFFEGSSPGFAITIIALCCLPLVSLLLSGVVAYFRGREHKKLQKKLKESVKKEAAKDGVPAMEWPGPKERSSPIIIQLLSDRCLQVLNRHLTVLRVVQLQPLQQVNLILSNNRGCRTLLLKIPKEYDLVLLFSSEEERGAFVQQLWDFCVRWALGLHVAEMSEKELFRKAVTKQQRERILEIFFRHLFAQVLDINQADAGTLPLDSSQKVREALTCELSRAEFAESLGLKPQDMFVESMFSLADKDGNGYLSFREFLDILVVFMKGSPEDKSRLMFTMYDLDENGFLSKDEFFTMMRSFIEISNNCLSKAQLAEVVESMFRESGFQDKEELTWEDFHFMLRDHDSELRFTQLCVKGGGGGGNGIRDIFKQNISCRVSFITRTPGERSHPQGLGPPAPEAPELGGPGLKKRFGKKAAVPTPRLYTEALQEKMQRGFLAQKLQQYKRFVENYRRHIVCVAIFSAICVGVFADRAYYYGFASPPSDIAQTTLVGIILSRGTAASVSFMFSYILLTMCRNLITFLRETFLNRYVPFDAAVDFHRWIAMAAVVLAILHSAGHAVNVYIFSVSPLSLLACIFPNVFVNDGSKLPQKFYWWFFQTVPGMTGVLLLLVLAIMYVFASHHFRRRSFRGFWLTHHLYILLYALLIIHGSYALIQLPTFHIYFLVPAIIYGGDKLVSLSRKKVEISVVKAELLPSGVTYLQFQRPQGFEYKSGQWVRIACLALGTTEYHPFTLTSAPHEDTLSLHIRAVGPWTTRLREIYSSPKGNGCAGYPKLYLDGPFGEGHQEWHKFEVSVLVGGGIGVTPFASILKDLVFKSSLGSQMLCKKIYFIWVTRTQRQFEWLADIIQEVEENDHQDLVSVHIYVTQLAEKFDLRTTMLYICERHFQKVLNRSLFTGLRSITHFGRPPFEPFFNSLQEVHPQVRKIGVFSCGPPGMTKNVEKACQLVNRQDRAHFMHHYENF
Chain of UniProt P38159 (P38159 whole entry): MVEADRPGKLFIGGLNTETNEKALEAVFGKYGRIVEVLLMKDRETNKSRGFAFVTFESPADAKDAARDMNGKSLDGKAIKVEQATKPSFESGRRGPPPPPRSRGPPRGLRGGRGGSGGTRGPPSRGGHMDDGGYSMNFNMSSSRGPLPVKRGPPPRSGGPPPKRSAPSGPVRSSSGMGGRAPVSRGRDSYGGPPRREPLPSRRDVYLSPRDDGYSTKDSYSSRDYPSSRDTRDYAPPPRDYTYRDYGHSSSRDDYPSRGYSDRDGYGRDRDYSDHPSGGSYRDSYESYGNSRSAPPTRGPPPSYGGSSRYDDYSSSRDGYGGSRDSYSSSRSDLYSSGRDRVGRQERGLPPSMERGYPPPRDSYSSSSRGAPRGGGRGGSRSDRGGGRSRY
Chain of UniProt P21589 (P21589 whole entry): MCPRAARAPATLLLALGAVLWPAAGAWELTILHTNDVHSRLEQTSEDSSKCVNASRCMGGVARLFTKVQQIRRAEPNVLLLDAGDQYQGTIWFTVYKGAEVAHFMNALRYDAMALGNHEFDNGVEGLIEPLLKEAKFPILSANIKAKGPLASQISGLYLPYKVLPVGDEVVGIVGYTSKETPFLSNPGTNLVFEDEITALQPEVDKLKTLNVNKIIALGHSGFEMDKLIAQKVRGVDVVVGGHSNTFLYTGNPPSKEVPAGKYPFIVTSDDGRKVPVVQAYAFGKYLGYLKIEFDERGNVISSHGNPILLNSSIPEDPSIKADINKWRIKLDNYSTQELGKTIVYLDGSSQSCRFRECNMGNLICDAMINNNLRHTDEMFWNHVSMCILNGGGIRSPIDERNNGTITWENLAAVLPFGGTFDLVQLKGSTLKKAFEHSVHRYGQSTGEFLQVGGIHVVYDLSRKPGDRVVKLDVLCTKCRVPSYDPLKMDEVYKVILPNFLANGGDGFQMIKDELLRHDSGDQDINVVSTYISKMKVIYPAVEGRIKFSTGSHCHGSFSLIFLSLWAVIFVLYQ
Chain of UniProt P25685 (P25685 whole entry): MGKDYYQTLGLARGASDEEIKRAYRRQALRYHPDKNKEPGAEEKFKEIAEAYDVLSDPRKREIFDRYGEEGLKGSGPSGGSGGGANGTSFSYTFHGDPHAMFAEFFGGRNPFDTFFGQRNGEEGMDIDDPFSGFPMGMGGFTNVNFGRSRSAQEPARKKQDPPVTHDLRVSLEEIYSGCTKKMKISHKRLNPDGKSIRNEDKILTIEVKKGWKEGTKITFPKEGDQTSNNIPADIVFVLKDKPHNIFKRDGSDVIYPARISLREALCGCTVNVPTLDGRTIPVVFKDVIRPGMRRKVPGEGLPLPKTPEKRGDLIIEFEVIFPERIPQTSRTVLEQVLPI

Compound in this test: C#CCNC(=O)CCSSCCC(=O)NCCc1ccc(C=O)c(C=O)c1
The test can be described thus: lysine labeling ratio R10:1 (500 µM / 50 µM probe), SILAC-ABPP in living cells; higher = lower intrinsic lysine reactivity toward the probe, active = 2 or less. The following applies: HeLa; probe concentrations 500 vs 50 µM. In outline:
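Forward and reverse SILAC label swaps were used with living light and heavy HeLa cells in PBS at room temperature, which were given an alkyne-tagged, disulfide-linked lysine probe at 50 µM or 500 µM. R is the per-lysine filtered median high-probe/low-probe MS1 peptide ratio, with the median then taken across both swap directions. Values are limited to 20.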
Take UniProt Q13275 (lysine site: K62): the “lysine labeling ratio R10:1” value was 3.35.
On to “CNP (lysine site: K402) (UniProt P09543)”, for which the “lysine labeling ratio R10:1” value is 2.29.
Then “PTPRS (lysine site: K370) (UniProt Q13332)”, with 2.37; and “HSPA9 (lysine site: K345) (UniProt P38646)”, with 1.17 (active).
Then “LAMA5 (lysine site: K255) (UniProt O15230)”, with 2.33; and “LMAN1 (lysine site: K372) (UniProt P49257)”, with 2.72; and UniProt Q9NRD8 (lysine site: K530), with 6.54.
For “MYH9 (lysine site: K1828) (UniProt P35579)” the value was 2.77; for UniProt Q9HAB3 (lysine site: K437), 2.11; for “CSPG4 (lysine site: K465) (UniProt Q6UVK1)”, 1.56 (active).
Turning to “RPLP0 (lysine site: K106) (UniProt P05388)”, the “lysine labeling ratio R10:1” value was 0.868 (active).
For “PDAP1 (lysine site: K181) (UniProt Q13442)” the value was 1.83 (active); for “GAS1 (lysine site: K137) (UniProt P54826)”, 3.54.
Then “DCTN2 (lysine site: K175) (UniProt Q13561)”, with 2.59; and “LRP1 (lysine site: K3910) (UniProt Q07954)”, with 1.43 (active).
Turning to “DNAJB1 (lysine site: K21) (UniProt P25685)”, the “lysine labeling ratio R10:1” value is 1 (active).
For “IGSF3 (lysine site: K191) (UniProt O75054)” the value was 4.16; for “PRDX1 (lysine site: K199) (UniProt Q06830)”, 2.6; for “TFPI (lysine site: K102) (UniProt P10646)”, 7.9.
For “RBMX (lysine site: K150) (UniProt P38159)” the value was 16.9; for “CSE1L (lysine site: K158) (UniProt P55060)”, 3.34; for UniProt P14618 (lysine site: K498), 1.49 (active).
For the target “EPCAM (lysine site: K129) (UniProt P16422)”, the “lysine labeling ratio R10:1” value is 6.18.
For “ASPH (lysine site: K609) (UniProt Q12797)” the value was 1.47 (active); for “NOTCH2 (lysine site: K1350) (UniProt Q04721)”, 2.12; for “IGF1R (lysine site: K502) (UniProt P08069)”, 2.64.
Then “F11R (lysine site: K78) (UniProt Q9Y624)”, with 3.33; and “FLNA (lysine site: K520) (UniProt P21333)”, with 2.73; and UniProt Q99623 (lysine site: K250), with 3.72.
Then “XRCC6 (lysine site: K189) (UniProt P12956)”, with 4; and “RPL5 (lysine site: K48) (UniProt P46777)”, with 1.91 (active).
UniProt P21589 (lysine site: K433): the “lysine labeling ratio R10:1” value was 3.8.
Then UniProt P54851 (lysine site: K126), with 3.69.
Regarding “HSPG2 (lysine site: K3155) (UniProt P98160)”, the “lysine labeling ratio R10:1” value was 1.37 (active).
Then “SPTBN1 (lysine site: K2177) (UniProt Q01082)”, with 14.1; and “GPC1 (lysine site: K42) (UniProt P35052)”, with 2.38.
Then “NEGR1 (lysine site: K52) (UniProt Q7Z3B1)”, with 4.69; and UniProt Q15149 (lysine site: K1886), with 1.49 (active); and “ROR2 (lysine site: K113) (UniProt Q01974)”, with 6.49.
For “VIM (lysine site: K168) (UniProt P08670)” the value was 3.85.

Values taken from the supplement of paper PMC11001985.
